# Results: PubChem BioAssay AID2313 (Broad Institute, 2010)
# The campaign covered roughly 22,000 compounds. About 460 (2.1%) were called active. About 2% were inconclusive and are not listed.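 The calls were made as follows: active = mean inhibition across valid replicates above about 65% (limit read from the data); inconclusive = mean under the limit, yet half or more replicates past it; inactive = the rest.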 The list comes from a sample in which actives are over-represented; it also holds similar structures and randomly drawn compounds.
# Experiment: Hedgehog pathway signaling inhibitors, primary screen, luminescence, Shh-LIGHT2 cells, Gli-luciferase (AID 2313);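 also: pathway switched on by Shh-conditioned medium diluted 1 in 25 in low serum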
# Settings: Shh-LIGHT2 Gli-luciferase reporter, 30 h; stronger effect = higher value
row,SMILES,inhibition
1,C[C@@H]1CN([C@@H](C)CO)C(=O)c2cc(NC(=O)c3ccncc3)ccc2O[C@H]1CN(C)Cc1ccc(C(=O)O)cc1,13.9% (inactive)
2,CC(=O)Nc1nc2ccccc2s1,-52.3% (inactive)
3,C[C@@H]1CN([C@H](C)CO)C(=O)c2cccc(NS(=O)(=O)c3ccc(F)cc3)c2O[C@H]1CN(C)Cc1ccc(Oc2ccccc2)cc1,23.1% (inactive)
4,C[C@@H]1CN([C@H](C)CO)C(=O)c2cccc(NS(=O)(=O)c3ccc(Cl)cc3)c2O[C@H]1CN(C)C(=O)NC1CCCCC1,-17% (inactive)
5,C[C@@H]1O[C@@H](O[C@H]2[C@@H](Oc3cc(O)c4c(c3)O[C@H](c3ccc(O)cc3)CC4=O)O[C@H](CO)[C@@H](O)[C@@H]2O)[C@H](O)[C@H](O)[C@H]1O,-8.61% (inactive)
6,C[C@@H]1CN([C@H](C)CO)C(=O)Cc2cc(NC(=O)Nc3ccc(C(F)(F)F)cc3)ccc2O[C@H]1CN(C)Cc1ccc(-c2ccccc2)cc1,-14% (inactive)
7,COc1ccc(NC(=S)SC)cc1OC,-54.6% (inactive)
8,C[C@@H]1CN([C@H](C)CO)C(=O)c2cccc(NC(=O)Nc3cccc4ccccc34)c2O[C@@H]1CN(C)Cc1ccccc1,0.787% (inactive)
9,O=C1c2ccccc2C(=O)N1CC1OCc2ccccc2CO1,-41.8% (inactive)
10,C1=C(c2cccs2)CC(c2cccs2)=NN=C1c1cccs1,-1.01% (inactive)
11,COc1ccc(NC(=O)Nc2ccc3c(c2)CC(=O)N([C@@H](C)CO)C[C@@H](C)[C@@H](CN(C)Cc2ccc(Cl)c(Cl)c2)O3)cc1,38.8% (inactive)
12,Cc1ccc(S(=O)(=O)Nc2ccc3c(c2)C(=O)N([C@H](C)CO)C[C@H](C)[C@H](CN(C)S(=O)(=O)c2ccc(F)cc2)OCCCC[C@@H](C)O3)cc1,-17.8% (inactive)
13,CC(C)NC(=O)N(C)C[C@@H]1Oc2ccc(N(C)C)cc2C(=O)N([C@@H](C)CO)C[C@H]1C,-15.2% (inactive)
14,CC(C)NC(=O)N(C)C[C@@H]1Oc2ccc(NS(=O)(=O)c3cn(C)cn3)cc2C(=O)N([C@@H](C)CO)C[C@@H]1C,8% (inactive)
15,Cc1ccc(C(=O)c2coc3ccc(O)c(CN(C)C)c23)cc1,38.9% (inactive)
16,Cc1ccc(S(=O)(=O)Nc2ccc3c(c2)C(=O)N([C@@H](C)CO)C[C@H](C)[C@@H](CN(C)CC2CC2)O3)cc1,11.4% (inactive)
17,O=c1c2ccccc2c(-c2ccccc2)nn1Cc1ccccc1,9.85% (inactive)
18,C[C@@H]1CN([C@H](C)CO)C(=O)Cc2cc(N(C)C)ccc2O[C@H]1CN(C)S(C)(=O)=O,-5.86% (inactive)
19,O=C(O)c1ccc(NS(=O)(=O)c2ccc3c4c(cccc24)C(=O)N3)cc1,-9.19% (inactive)
20,COc1ccc(S(=O)(=O)Nc2cccc3c2O[C@@H](CN(C)C(=O)Nc2ccccc2)[C@@H](C)CN([C@H](C)CO)C3=O)cc1,2.98% (inactive)
21,Cc1ccc(S(=O)(=O)N(C)C[C@H]2Oc3c(NC(=O)C4CC4)cccc3C(=O)N([C@@H](C)CO)C[C@@H]2C)cc1,28.4% (inactive)
22,CC(C)NC(=O)N(C)C[C@H]1Oc2c(NS(=O)(=O)c3cccs3)cccc2C(=O)N([C@H](C)CO)C[C@H]1C,-35.4% (inactive)

row,SMILES,inhibition
1,C[C@H]1CN([C@@H](C)CO)C(=O)c2cccc(NS(=O)(=O)c3cccs3)c2O[C@H]1CN(C)C(=O)Nc1ccccc1,26.6% (inactive)
2,COc1ccc(S(=O)(=O)N(C)C[C@H]2Oc3c(NC(=O)Nc4ccc5c(c4)OCO5)cccc3C(=O)N([C@H](C)CO)C[C@@H]2C)cc1,18.1% (inactive)
3,COc1ccc(NC(=O)N(C)C[C@H]2Oc3c(NC(=O)NC(C)C)cccc3C(=O)N([C@@H](C)CO)C[C@H]2C)cc1,-18.8% (inactive)
4,C[C@H]1CN([C@@H](C)CO)C(=O)c2cccc(NS(=O)(=O)c3ccc(F)cc3)c2O[C@@H]1CN(C)Cc1ccncc1,3.57% (inactive)
5,C[C@H]1CN([C@@H](C)CO)C(=O)Cc2cc(NS(=O)(=O)c3cn(C)cn3)ccc2O[C@H]1CN(C)C(=O)Nc1ccc(F)cc1,6.67% (inactive)
6,COc1ccc(NC(=O)N(C)C[C@@H]2Oc3c(NC(=O)NC4CCCCC4)cccc3C(=O)N([C@H](C)CO)C[C@H]2C)cc1,-15.5% (inactive)
7,COc1ccc(S(=O)(=O)N(C)C[C@@H]2Oc3ccc(NC(=O)CCN4CCOCC4)cc3CC(=O)N([C@@H](C)CO)C[C@@H]2C)cc1,12.6% (inactive)
8,C[C@@H]1CN([C@H](C)CO)C(=O)c2cccc(NC(=O)c3nc4ccccc4s3)c2O[C@H]1CN(C)S(=O)(=O)c1ccc(Cl)cc1,11% (inactive)
9,Cc1ccc(-c2c[n+](=O)c3c(n2[O-])CCC3)cc1,-26.9% (inactive)
10,Cc1ccc(NC(=O)C2C3C=CC(C3)C2C(=O)O)cc1 (stereo not given),-27.3% (inactive)
11,Cc1cc(=O)oc2cc(OCc3cccc(F)c3)ccc12,-75.4% (inactive)
12,C[C@@H]1CN([C@@H](C)CO)C(=O)Cc2cc(NC(=O)Nc3ccc4c(c3)OCO4)ccc2O[C@@H]1CN(C)S(=O)(=O)c1ccc(Cl)cc1,38.3% (inactive)
13,COc1ccc(NC(=O)N(C)C[C@@H]2OCCCC[C@@H](C)Oc3ccc(NS(=O)(=O)c4c(C)noc4C)cc3C(=O)N([C@H](C)CO)C[C@@H]2C)cc1,-43% (inactive)
14,CCN(c1ccccc1)S(=O)(=O)c1ccc(C)cc1,-25.3% (inactive)
15,COc1ccc(S(=O)(=O)Nc2cccc3c2O[C@@H](CN(C)S(=O)(=O)c2ccccc2)[C@@H](C)CN([C@@H](C)CO)C3=O)cc1,-0.37% (inactive)
16,C[C@@H]1CCCCO[C@H](CN(C)S(=O)(=O)c2ccc(Cl)cc2)[C@@H](C)CN([C@H](C)CO)C(=O)c2cc(NC(=O)Nc3ccc4c(c3)OCO4)ccc2O1,-3.15% (inactive)
17,C[C@H](CO)N1C[C@H](C)[C@@H](CN(C)Cc2ccccc2)Oc2ccc(NC(=O)CCCN(C)C)cc2C1=O,-0.759% (inactive)
18,C[C@@H]1CN([C@@H](C)CO)C(=O)c2cccc(NC(=O)c3nc4ccccc4s3)c2O[C@@H]1CN(C)Cc1ccc(Cl)c(Cl)c1,-17.7% (inactive)
19,C[C@H]1CN([C@@H](C)CO)C(=O)c2cccc(NC(=O)Nc3ccccc3)c2O[C@H]1CN(C)S(=O)(=O)c1ccc(Cl)cc1,108% (active)
20,C[C@@H]1CN([C@H](C)CO)C(=O)c2cc(NS(=O)(=O)c3ccc(F)cc3)ccc2O[C@H]1CN(C)C(=O)Nc1cccc2ccccc12,-17% (inactive)
21,Cc1ccc(NC(=O)c2cccc(N(C)C)c2)cc1NC(=O)c1ccc(O)cc1,83.8% (active)
22,CC1(C)CC[C@@]2(C(=O)O)C(C1)C1=CCC3[C@@]4(C)CC[C@H](O)C(C)(C)C4CC[C@@]3(C)[C@]1(C)C[C@H]2O (stereo not given in full),-24.6% (inactive)

row,SMILES,inhibition
1,C[C@H](CO)N1C[C@H](C)[C@H](CN(C)S(=O)(=O)c2ccccc2)Oc2c(NC(=O)Nc3ccccc3)cccc2C1=O,14.8% (inactive)
2,C[C@@H]1CN([C@H](C)CO)C(=O)Cc2cc(NS(=O)(=O)c3ccc(Cl)cc3)ccc2O[C@H]1CN(C)S(=O)(=O)c1cccs1,-21.8% (inactive)
3,CNC[C@@H]1Oc2c(NC(=O)Nc3ccc(F)cc3)cccc2C(=O)N([C@@H](C)CO)C[C@@H]1C,15.5% (inactive)
4,C[C@H](CO)N1C[C@H](C)[C@H](CN(C)C(=O)Nc2ccc(C(F)(F)F)cc2)Oc2ccc(N(C)C)cc2CC1=O,-27.1% (inactive)
5,CCOc1cc(/C=C2\SCOC2=O)ccc1O,-11.1% (inactive)
6,C[C@H]1CN([C@@H](C)CO)C(=O)Cc2cc(NS(=O)(=O)c3cn(C)cn3)ccc2O[C@@H]1CN(C)C(=O)Nc1ccc2c(c1)OCO2,2.02% (inactive)
7,COC(=O)C1=CO[C@@H](O[C@@H]2O[C@H](CO)[C@@H](O)[C@H](O)[C@H]2O)[C@@H]2[C@@](C)(O)[C@@H](OC(=O)/C=C/c3ccc(OC)c(OC)c3)C[C@]12O,3.81% (inactive)
8,Cc1ccc(S(=O)(=O)N(C)C[C@@H]2Oc3c(NC(=O)Nc4ccccc4)cccc3C(=O)N([C@H](C)CO)C[C@H]2C)cc1,-14.6% (inactive)
9,O=S(=O)(NCCc1ccccc1)c1ccccc1,-19.7% (inactive)
10,C[C@H](CO)N1C[C@H](C)[C@H](CN(C)C(=O)NC2CCCCC2)Oc2c(NC(=O)C3CC3)cccc2C1=O,-11.9% (inactive)
11,C=C1C2=CC(=O)O[C@@H](c3ccoc3)[C@]2(C)CCC1[C@@]1(C)C=CC(=O)C(C)(C)[C@@H]1CC(=O)OC (stereo not given in full),-0.584% (inactive)
12,Cc1noc(C)c1NC(=O)Nc1ccc2c(c1)C(=O)N([C@H](C)CO)C[C@H](C)[C@H](CN(C)Cc1ccncc1)OCCCC[C@@H](C)O2,0.0543% (inactive)
13,C[C@@H]1O[C@@H](Oc2cc(O)c3c(=O)c(O[C@@H]4O[C@@H](C)[C@H](O)[C@@H](O)[C@H]4O)c(-c4ccc(O)cc4)oc3c2)[C@H](O)[C@H](O)[C@H]1O,-11.3% (inactive)
14,Cc1cc(C(=O)Nc2cccc3c2O[C@@H](CN(C)Cc2ccncc2)[C@@H](C)CN([C@@H](C)CO)C3=O)n(C)n1,-8.53% (inactive)
15,CC(C)NC(=O)N(C)C[C@@H]1Oc2ccc(NC(=O)C3CCCCC3)cc2CC(=O)N([C@H](C)CO)C[C@@H]1C,-27.5% (inactive)
16,COc1ccc(S(=O)(=O)Nc2cccc3c2O[C@H](CN(C)C(=O)Nc2cccc4ccccc24)[C@H](C)CN([C@@H](C)CO)C3=O)cc1,46.2% (inactive)
17,Cc1ccc(S(=O)(=O)N(C)C[C@H]2Oc3c(NS(=O)(=O)c4ccc(Cl)cc4)cccc3C(=O)N([C@H](C)CO)C[C@@H]2C)cc1,-17.4% (inactive)
18,C[C@H](CO)N1C[C@H](C)[C@@H](CN(C)C(=O)Nc2ccc3c(c2)OCO3)Oc2c(cccc2N(C)C)C1=O,-27% (inactive)
19,Cc1noc(C)c1NC(=O)Nc1cccc2c1O[C@H](CN(C)S(C)(=O)=O)[C@H](C)CN([C@H](C)CO)C2=O,-13.4% (inactive)
20,COc1ccc(CN(C)C[C@H]2OCCCC[C@@H](C)Oc3ccc(NC(=O)Nc4cccc5ccccc45)cc3C(=O)N([C@H](C)CO)C[C@@H]2C)cc1,17.8% (inactive)
21,C[C@@H]1CCCCO[C@H](CN(C)C(=O)Nc2cccc3ccccc23)[C@@H](C)CN([C@H](C)CO)C(=O)c2cc(NC(=O)Nc3ccc4c(c3)OCO4)ccc2O1,-3.94% (inactive)
